Inconclusive results are not listed. Entries that show only a call come without a potency. Active and inactive are the calls of the source. The call rests on the fitted dose curve; in most records, active means well fitted curve in the direction sought with a large enough effect; inconclusive means small, poorly fitted or top-dose-only effect, or another doubt; inactive means no such curve, though single readings can be large; an effect the other way counts as inactive or inconclusive.
experiment: qHTS assay to identify small molecule inhibitors of chordoma cells - UCH-1 (AID 1259355); conditions: UCH-1 chordoma viability, CellTiter-Glo, 48 h, combination, with auranofin plus four topoisomerase inhibitors; series mostly up to 46.1 µM; further: nearly all actives have a fitted effect of over 55% in size
How it was run: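 Cells (800/well) were seeded and left overnight at 37 C, 5% CO2, then treated with drugs at 15 concentrations plus a combination mix of auranofin, camptothecin, doxorubicin, rubitecan and topotecan. Viability after 48hr was read by CellTiter-Glo luminescence.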
Potency means the concentration at half of the fitted maximal effect.

Question: Which Potency does the source give for `O=C(/C=C/c1cccc(F)c1)NC1CC1` here?
Answer: inactive

Question: Which Potency does the source give for `CC1CS(=O)(=O)CCN1/N=C/c1ccc([N+](=O)[O-])o1` (stereo unspecified) here?
Answer: inactive

Question: Which Potency does the source give for `C=N[C@@H](C(=O)N[C@@H]1C(=O)N2[C@@H]1SC(C)(C)[C@@H]2C(=O)O)c1ccccc1` here?
Answer: inactive

Question: For `OB(O)O`, which Potency is on record?
Answer: inactive

Question: Which Potency does the source give for `CC(C)c1nc(N(C)S(C)(=O)=O)nc(-c2ccc(F)cc2)c1/C=C/C(O)CC(O)CC(=O)O` (stereo unspecified) here?
Answer: inactive

Question: Which Potency does the source give for `Cc1c(N)nc([C@H](CC(N)=O)NC[C@H](N)C(N)=O)nc1C(=O)N[C@H](C(=O)N[C@H](C)[C@@H](O)[C@H](C)C(=O)N[C@H](C(=O)NCCc1nc(-c2nc(C(=O)NCCCCN=C(N)N)cs2)cs1)[C@@H](C)O)[C@@H](O[C@@H]1O[C@@H](CO)[C@@H](O)[C@H](O)[C@@H]1O[C@H]1O[C@H](CO)[C@@H](O)[C@H](OC(N)=O)[C@@H]1O)c1cnc[nH]1` here?
Answer: inactive

Question: With `CCCCC[C@H](O)/C=C/[C@H]1[C@H](O)CC(=O)[C@@H]1CCCCCCC(=O)O` as the compound, how does the Potency read?
Answer: inactive

Question: For `CC(C)(O/N=C(\C(=O)N[C@@H]1C(=O)N2C(C(=O)[O-])=C(C[n+]3ccccc3)CS[C@H]12)c1csc(N)n1)C(=O)O`, which Potency is on record?
Answer: inactive

Question: With `Cc1cc(C(=O)NCCc2ccc(S(=O)(=O)NC(=O)NN3CCCCCC3)cc2)no1` as the compound, how does the Potency read?
Answer: inactive

Question: For `O=C(CCCN1CCN2CCCC2C1)c1ccc(F)cc1` (stereo unspecified), which Potency is on record?
Answer: inactive

Question: Which Potency does the source give for `CCCCC` here?
Answer: inactive

Question: Which Potency does the source give for `CCC(C(=O)NC(N)=O)c1ccccc1` (stereo unspecified) here?
Answer: inactive

Question: For `Nc1ncnc2c1ncn2CCOCP(=O)(O)O`, which Potency is on record?
Answer: inactive

Question: Which Potency does the source give for `C[C@@H]1NC(=O)[C@@H](N)CNC(=O)[C@H](C2CCNC(N)=N2)NC(=O)/C(=C/NC(N)=O)NC(=O)[C@H](CNC(=O)C[C@@H](N)CCCN)NC1=O` (stereo partly specified) here?
Answer: inactive

Question: For `CC(=C\c1ccccc1)/C=C1/SC(=S)N(CC(=O)O)C1=O`, which Potency is on record?
Answer: inactive

Question: For `Nc1nc(=O)n([C@@H]2CS[C@H](CO)O2)cc1F`, which Potency is on record?
Answer: inactive

Question: For `COc1ccc(/C=C/C(=O)O)cc1`, which Potency is on record?
Answer: inactive

Question: Which Potency does the source give for `NC[C@@H]1CC[C@@H](N)[C@@H](O[C@H]2[C@H](O)[C@@H](O[C@H]3O[C@H](CO)[C@@H](O)[C@H](N)[C@H]3O)[C@H](N)C[C@@H]2N)O1` here?
Answer: inactive

Question: For `CO[C@H]1O[C@@H]2O[C@@]3(C)CC[C@H]4[C@H](C)CC[C@@H]([C@H]1C)[C@@]24OO3`, which Potency is on record?
Answer: inactive

Question: For `O=C(O)COc1ccc(CCNS(=O)(=O)c2ccccc2)s1`, which Potency is on record?
Answer: inactive

Question: Which Potency does the source give for `CCCCC/C=C\C/C=C\C/C=C\CCCCC(=O)O` here?
Answer: inactive

Question: Which Potency does the source give for `CCCOc1cc(N)ccc1C(=O)OCCN(CC)CC` here?
Answer: inactive

Question: With `CC(C)[C@@H](C)/C=C/[C@@H](C)[C@H]1CC[C@H]2/C(=C/C=C3\C[C@@H](O)CC[C@@H]3C)CCC[C@]12C` as the compound, how does the Potency read?
Answer: inactive

Question: With `Cc1cccc(C)c1NC(=O)NC1=CCCN1C` as the compound, how does the Potency read?
Answer: inactive

Question: With `CC(=O)Oc1cccc(C(=O)O)c1OC(C)=O` as the compound, how does the Potency read?
Answer: inactive

Question: For `CC1=CC(=C(c2ccc(N)cc2)c2ccc(N)cc2)C=CC1=N`, which Potency is on record?
Answer: 15.8 µM (active)

Question: With `CO/N=C(\C(=O)N[C@@H]1C(=O)N2C(C(=O)[O-])=C(C[n+]3ccc(N)n3CCO)CS[C@H]12)c1csc(N)n1` as the compound, how does the Potency read?
Answer: inactive

Question: Which Potency does the source give for `C[C@@H]1O[C@@H]1P(=O)(O)O` here?
Answer: inactive

Question: With `Nc1nccs1` as the compound, how does the Potency read?
Answer: inactive

Question: For `N=C(N)n1cccn1`, which Potency is on record?
Answer: inactive

Question: Which Potency does the source give for `CCCC1C(=O)N2C(N(C)C)=Nc3ccc(C)cc3N2C1=O` (stereo unspecified) here?
Answer: inactive

Question: For `CC(C)(C)CC(C)(C)c1ccc(OCCO)cc1`, which Potency is on record?
Answer: inactive

Question: Which Potency does the source give for `Cc1cc(-c2ccc(N=Nc3ccc4c(S(=O)(=O)O)cc(S(=O)(=O)O)c(N)c4c3O)c(C)c2)ccc1N=Nc1ccc2c(S(=O)(=O)O)cc(S(=O)(=O)O)c(N)c2c1O` here?
Answer: inactive

Question: For `O=S(=O)(O)CC(S)CS` (stereo unspecified), which Potency is on record?
Answer: inactive

Question: Which Potency does the source give for `CC(=O)N[C@@H]1C(O[C@H]2O[C@H](C(=O)O)C(O)[C@H](O)[C@H]2O)[C@H](O)[C@@H](CO)O[C@H]1O[C@@H]1C(C(=O)O)O[C@@H](O[C@H]2[C@H](O)[C@@H](CO)OC(O)[C@@H]2NC(C)=O)[C@H](O)[C@H]1O` (stereo partly specified) here?
Answer: inactive

Question: Which Potency does the source give for `COC(=O)c1ccccc1O` here?
Answer: inactive

Question: For `NCCN`, which Potency is on record?
Answer: inactive

Question: Which Potency does the source give for `CO/N=C(\C(=O)N[C@@H]1C(=O)N2C(C(=O)O)=C(CSc3nnnn3C)CS[C@H]12)c1csc(N)n1` here?
Answer: inactive

experiment: qHTS assay to identify small molecule inhibitors of chordoma cells - UCH-2 (AID 1259356); conditions: UCH-2 chordoma viability, CellTiter-Glo ATP luminescence, 48 h; series mostly up to 46.1 µM

Question: For `O=C(/C=C/c1cccc(F)c1)NC1CC1`, which Potency is on record?
Answer: inactive

Question: With `CC1CS(=O)(=O)CCN1/N=C/c1ccc([N+](=O)[O-])o1` (stereo unspecified) as the compound, how does the Potency read?
Answer: inactive

Question: For `C=N[C@@H](C(=O)N[C@@H]1C(=O)N2[C@@H]1SC(C)(C)[C@@H]2C(=O)O)c1ccccc1`, which Potency is on record?
Answer: inactive

Question: Which Potency does the source give for `OB(O)O` here?
Answer: inactive

Question: Which Potency does the source give for `CC(C)c1nc(N(C)S(C)(=O)=O)nc(-c2ccc(F)cc2)c1/C=C/C(O)CC(O)CC(=O)O` (stereo unspecified) here?
Answer: inactive

Question: For `Cc1c(N)nc([C@H](CC(N)=O)NC[C@H](N)C(N)=O)nc1C(=O)N[C@H](C(=O)N[C@H](C)[C@@H](O)[C@H](C)C(=O)N[C@H](C(=O)NCCc1nc(-c2nc(C(=O)NCCCCN=C(N)N)cs2)cs1)[C@@H](C)O)[C@@H](O[C@@H]1O[C@@H](CO)[C@@H](O)[C@H](O)[C@@H]1O[C@H]1O[C@H](CO)[C@@H](O)[C@H](OC(N)=O)[C@@H]1O)c1cnc[nH]1`, which Potency is on record?
Answer: inactive

Question: For `CCCCC[C@H](O)/C=C/[C@H]1[C@H](O)CC(=O)[C@@H]1CCCCCCC(=O)O`, which Potency is on record?
Answer: inactive

Question: With `CC(C)(O/N=C(\C(=O)N[C@@H]1C(=O)N2C(C(=O)[O-])=C(C[n+]3ccccc3)CS[C@H]12)c1csc(N)n1)C(=O)O` as the compound, how does the Potency read?
Answer: inactive

Question: For `Cc1cc(C(=O)NCCc2ccc(S(=O)(=O)NC(=O)NN3CCCCCC3)cc2)no1`, which Potency is on record?
Answer: inactive

Question: With `O=C(CCCN1CCN2CCCC2C1)c1ccc(F)cc1` (stereo unspecified) as the compound, how does the Potency read?
Answer: inactive

Question: Which Potency does the source give for `CCCCC` here?
Answer: inactive

Question: With `CCC(C(=O)NC(N)=O)c1ccccc1` (stereo unspecified) as the compound, how does the Potency read?
Answer: inactive

Question: With `Nc1ncnc2c1ncn2CCOCP(=O)(O)O` as the compound, how does the Potency read?
Answer: inactive

Question: For `C[C@@H]1NC(=O)[C@@H](N)CNC(=O)[C@H](C2CCNC(N)=N2)NC(=O)/C(=C/NC(N)=O)NC(=O)[C@H](CNC(=O)C[C@@H](N)CCCN)NC1=O` (stereo partly specified), which Potency is on record?
Answer: inactive

Question: With `CC(=C\c1ccccc1)/C=C1/SC(=S)N(CC(=O)O)C1=O` as the compound, how does the Potency read?
Answer: inactive

Question: With `Nc1nc(=O)n([C@@H]2CS[C@H](CO)O2)cc1F` as the compound, how does the Potency read?
Answer: inactive

Question: For `COc1ccc(/C=C/C(=O)O)cc1`, which Potency is on record?
Answer: inactive

Question: For `NC[C@@H]1CC[C@@H](N)[C@@H](O[C@H]2[C@H](O)[C@@H](O[C@H]3O[C@H](CO)[C@@H](O)[C@H](N)[C@H]3O)[C@H](N)C[C@@H]2N)O1`, which Potency is on record?
Answer: inactive

Question: With `CO[C@H]1O[C@@H]2O[C@@]3(C)CC[C@H]4[C@H](C)CC[C@@H]([C@H]1C)[C@@]24OO3` as the compound, how does the Potency read?
Answer: inactive

Question: For `O=C(O)COc1ccc(CCNS(=O)(=O)c2ccccc2)s1`, which Potency is on record?
Answer: inactive

Question: Which Potency does the source give for `CCCCC/C=C\C/C=C\C/C=C\CCCCC(=O)O` here?
Answer: inactive

Question: Which Potency does the source give for `CCCOc1cc(N)ccc1C(=O)OCCN(CC)CC` here?
Answer: inactive

Question: For `CC(C)[C@@H](C)/C=C/[C@@H](C)[C@H]1CC[C@H]2/C(=C/C=C3\C[C@@H](O)CC[C@@H]3C)CCC[C@]12C`, which Potency is on record?
Answer: inactive

Question: With `Cc1cccc(C)c1NC(=O)NC1=CCCN1C` as the compound, how does the Potency read?
Answer: inactive

Question: Which Potency does the source give for `CC(=O)Oc1cccc(C(=O)O)c1OC(C)=O` here?
Answer: inactive

Question: For `CC1=CC(=C(c2ccc(N)cc2)c2ccc(N)cc2)C=CC1=N`, which Potency is on record?
Answer: 14.6 µM (active)

Question: For `CO/N=C(\C(=O)N[C@@H]1C(=O)N2C(C(=O)[O-])=C(C[n+]3ccc(N)n3CCO)CS[C@H]12)c1csc(N)n1`, which Potency is on record?
Answer: inactive

Question: Which Potency does the source give for `C[C@@H]1O[C@@H]1P(=O)(O)O` here?
Answer: inactive

Question: Which Potency does the source give for `Nc1nccs1` here?
Answer: inactive

Question: Which Potency does the source give for `N=C(N)n1cccn1` here?
Answer: inactive

Question: Which Potency does the source give for `CCCC1C(=O)N2C(N(C)C)=Nc3ccc(C)cc3N2C1=O` (stereo unspecified) here?
Answer: inactive

Question: With `CC(C)(C)CC(C)(C)c1ccc(OCCO)cc1` as the compound, how does the Potency read?
Answer: inactive

Question: Which Potency does the source give for `Cc1cc(-c2ccc(N=Nc3ccc4c(S(=O)(=O)O)cc(S(=O)(=O)O)c(N)c4c3O)c(C)c2)ccc1N=Nc1ccc2c(S(=O)(=O)O)cc(S(=O)(=O)O)c(N)c2c1O` here?
Answer: inactive

Question: With `O=S(=O)(O)CC(S)CS` (stereo unspecified) as the compound, how does the Potency read?
Answer: inactive

Question: With `CC(=O)N[C@@H]1C(O[C@H]2O[C@H](C(=O)O)C(O)[C@H](O)[C@H]2O)[C@H](O)[C@@H](CO)O[C@H]1O[C@@H]1C(C(=O)O)O[C@@H](O[C@H]2[C@H](O)[C@@H](CO)OC(O)[C@@H]2NC(C)=O)[C@H](O)[C@H]1O` (stereo partly specified) as the compound, how does the Potency read?
Answer: inactive

Question: For `COC(=O)c1ccccc1O`, which Potency is on record?
Answer: inactive

Question: For `NCCN`, which Potency is on record?
Answer: inactive

Question: Which Potency does the source give for `CO/N=C(\C(=O)N[C@@H]1C(=O)N2C(C(=O)O)=C(CSc3nnnn3C)CS[C@H]12)c1csc(N)n1` here?
Answer: inactive

Reference: PubChem BioAssay (NCATS)
